CHO-K1 Ca ag: nonselective activator or artifact in parental CHO-K1 cells; 0.48% of 360,000 active; activation, % at 3 µM; Fluo-8 calcium fluorescence; scaled to maximal ATP response, vehicle zero; in the data active = activation above about 15%;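 also: untransfected CHO-K1 host cells lacking M1 receptor as counterscreen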
CHO-K1 Ca antag: M1 antagonist counterscreen hit in parental CHO-K1 cells; 0.6% of 360,000 active; ATP-induced calcium, Fluo-8 fluorescence; inhibition, % at 3 µM; AID 602250;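 active = inhibition above a per-plate cutoff, the plate's mean sample inhibition plus 3 SD, cut at about 24% in these data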
CHRM1 PAM: human CHRM1 positive allosteric modulation; CHO-K1 hM1, Fluo-8 calcium fluorescence, ACh EC20; 0% = ACh EC20, 100% = maximal ACh; activation, % at 3 µM; P11229; 0.088% of 360,000 active; AID 588819; in the data active = activation above about 19%, passing the limit was not always enough
Target sequence (P11229 whole entry, looked up): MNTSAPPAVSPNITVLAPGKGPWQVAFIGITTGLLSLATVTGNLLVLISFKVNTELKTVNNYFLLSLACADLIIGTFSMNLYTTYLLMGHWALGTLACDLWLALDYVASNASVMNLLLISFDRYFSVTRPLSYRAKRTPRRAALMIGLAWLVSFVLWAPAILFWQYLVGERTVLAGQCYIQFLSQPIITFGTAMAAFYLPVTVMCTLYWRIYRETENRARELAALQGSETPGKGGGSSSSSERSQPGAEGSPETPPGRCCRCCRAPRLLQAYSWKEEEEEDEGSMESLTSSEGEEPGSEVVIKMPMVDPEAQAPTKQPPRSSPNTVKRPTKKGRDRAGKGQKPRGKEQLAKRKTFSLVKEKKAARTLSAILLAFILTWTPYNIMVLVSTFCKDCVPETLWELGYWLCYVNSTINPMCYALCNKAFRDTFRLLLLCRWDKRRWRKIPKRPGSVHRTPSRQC
CHRM1 antagonist: blocks human M1 muscarinic receptor. 1.3% of 360,000 active. CHO-K1 hM1, Fluo-8 calcium fluorescence, ACh EC80 antagonist. inhibition, % at 3 µM;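 active = percent inhibition above its own plate's cutoff, namely the mean of that plate's compound wells plus 3 SD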;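 also: peak over basal fluorescence ratio during 140 s after agonist addition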
M1 PAM parental: M1 PAM counterscreen hit in parental CHO-K1 cells; AID 602247; ATP EC20, Fluo-8 calcium fluorescence; 0% at ATP EC20, 100% at ATP max; 0.02% of 360,000 active; activation, % at 3 µM;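 active = activation above the run cutoff, the mean activation of all test compounds plus 3 SD, cut at about 40% in these data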;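 also: peak over basal fluorescence ratio in a 140 s read after ATP addition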
CHRM1 agonist: activates human CHRM1 receptor; P11229; CHO-K1 hM1, Fluo-8 calcium fluorescence, agonist mode; 0% DMSO, 100% acetylcholine EC100; activation, % at 3 µM; 0.33% of 360,000 active; AID 588814;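 active = activation above the run's mean compound activation plus 3 SD, cut at about 16% in these data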;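 also: peak over basal fluorescence ratio within a 140 s kinetic read after compound addition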
Large screens that a line does not name were inactive. Hits are enriched below; roughly 2.4% of the tested compounds scored in any of these assays.

NC(=O)/C(=C/c1cccnc1)NC(=O)c1ccccc1	none
CC(COc1ccc(C(C)C)cc1)NC(=O)c1ccc(Br)o1 (centres undefined)	none
Cc1c(NC(=O)CS(=O)(=O)c2ccccc2)c(=O)n(-c2ccccc2)n1C	none
C=CCc1cccc2cc(C(=O)NCc3cccnc3)c(=O)oc12	CHRM1 antagonist 36.3
Clc1cccc(CNc2ccn3nc(-c4ccco4)cc3n2)c1	CHO-K1 Ca antag 26
CCN(C(=O)C1CCN(c2nc(-c3ccc(OC)cc3)no2)CC1)c1ccc(OC)cc1	CHRM1 antagonist 42
O=[N+]([O-])c1ccc(NC(=S)NCc2ccc(F)cc2)cc1	CHO-K1 Ca antag 24, CHRM1 antagonist 28
O=C(c1[nH]c(C(F)(F)F)nc1-c1ccccc1)N1CCN(c2cccc(C(F)(F)F)n2)CC1	none
COC(=O)CCn1c(C)cc(C(=O)COc2ccccc2C(N)=O)c1C	CHO-K1 Ca ag 18
CCC1CCCCN1CCCNC(=O)CCCOc1cc(=O)n(C)c2ccccc12 (centres undefined)	CHRM1 antagonist 49
Cc1cc(C)c(S(=O)(=O)NC2CCN(Cc3ccccc3)CC2)c(C)c1	none
O=C(COc1ccccc1)OCC(=O)c1ccc(S(=O)(=O)N2CCCCC2)cc1	none
COC(=O)c1c(Sc2ccccc2)c2ccccc2n1C	CHRM1 agonist 35.0
O=C(NC(=O)N1CCN(C(c2ccccc2)c2ccccc2)CC1)c1ccccc1	CHRM1 antagonist 66
c1ccc(CCCN2CCOCC2)cc1	none
Cc1cc(C)nc(SCc2ccc(C(=O)NNC(=O)Nc3cccc(Cl)c3)cc2)n1	none
CNC(=O)c1cc2cc(OC)ccc2oc1=O	none
Cc1cc(/C=N/NC(=O)c2ccc(O)cc2)c(C)n1C1CC1	CHO-K1 Ca antag 28
Cc1ccccc1N1C(=O)c2ccccc2C1O (centres undefined)	none
Cc1ccccc1NC(=O)Nc1ccc(C(F)(F)F)cc1	CHO-K1 Ca antag 24.1
O=C(NC1CCCCC1)N1CCN(c2ccc([N+](=O)[O-])cc2)CC1	CHRM1 antagonist 27
C[C@H](NC(=O)N1CCn2c1nc1ccccc12)C(=O)N1CCCCC1	none
COc1cc(OC)cc(-c2cc3nc(C)c(CCC(=O)O)c(C)n3n2)c1	CHO-K1 Ca antag 39
O=C(Cn1cnc(S(=O)(=O)N2CCOCC2)c1)Nc1ccc(OC(F)(F)F)cc1	none
O=C(Cc1ccc([N+](=O)[O-])cc1)Nc1cc(C(F)(F)F)cc(C(F)(F)F)c1	CHO-K1 Ca antag 29
Cc1cc(C(=S)N2CCOCC2)c(C)n1-c1ccc(Cl)cc1	CHRM1 antagonist 29
COCCNC(=O)C1CCCN(Cc2cccc(C(F)(F)F)c2)CC1 (centres undefined)	none
NC(=O)c1ccc(C(F)(F)F)n(Cc2c(Cl)cccc2Cl)c1=O	CHRM1 PAM 20
CCN1CC(CN(C)Cc2nc(-c3ccc(C(F)(F)F)cc3)oc2C)CC1=O (centres undefined)	none
CC1(C(=O)NS(=O)(=O)c2ccc3c(c2)CCO3)CCN1C(=O)C1(c2ccc(Cl)cc2)CC1 (centres undefined)	none
CC(C)n1nc(C(=O)Nc2cccc(S(=O)(=O)N3CCOCC3)c2)c2ccccc2c1=O	none
CN(C)S(=O)(=O)c1cccc(C(=O)Nc2cc3c(cc2C(=O)O)OCCCO3)c1	none
CCOc1ccc(S(=O)(=O)n2cc(F)c(=O)[nH]c2=O)cc1	CHO-K1 Ca antag 24
